A selection: hits, their analogues and other compounds. The true share with any hit is near 1.5%.
PrPC surface inh: inhibitors of human cell surface prion protein PrPC, primary screen, cell-based, TR-FRET; 370,000 tested, 0.43% active; TR-FRET read-out; inhibition, % at 13.8 µM; Major prion protein (Homo sapiens), P04156; in the data active means inhibition above about 24%; further: 0% = median of the test wells and 100% = reference compound wells
3CLpro inhibitor: SARS-CoV 3CLpro protease inhibitors, primary screen, biochemical, quenched FRET; 290,000 tested, 0.14% active; recombinant SARS-CoV 3CLpro, quenched FRET peptide cleavage; inhibition, % at 6 µM; Replicase polyprotein 1ab (Severe acute respiratory syndrome coronavirus), P0C6X7; in the data active means inhibition above about 12%
Mtb hypoxia rep: PubChem AID 1159583. M. tuberculosis hypoxia-regulated fluorescent reporter, fluorescence. fluorescence inhibition, % (concentration not given with the values). 300,000 tested, 0.1% active; in the data active means fluorescence inhibition mostly above about 23%, no sharp cut-off; inactive means mostly below about 17%
MazEF act: activators of E. coli MazEF toxin-antitoxin RNase, primary screen, biochemical, fluorescence, uHTS; FAM/BHQ RNA-DNA oligo cleavage fluorescence, 5 h; activation, % at 20 µM; 350,000 tested, 0.32% active; in the data active means activation above about 50%
Target sequence (P0AE70 whole entry, looked up): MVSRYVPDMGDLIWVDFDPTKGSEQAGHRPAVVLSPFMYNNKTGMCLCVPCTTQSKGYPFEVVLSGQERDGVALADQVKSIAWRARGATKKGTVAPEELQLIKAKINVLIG
PrP 5UTR inh: inhibition of PrP 5' UTR reporter expression | AID 488862, 2010 | inhibition, % (test concentration not listed) | cell-based PrP 5' UTR mRNA reporter, plate reader | 340,000 tested, 0.35% active; in the data active means inhibition above about 52%; further: 0 = median of the neutral control wells
DUSP3 inh: VHR1 phosphatase inhibitors, primary screen, biochemical, absorbance, uHTS. recombinant VHR phosphatase, pNPP absorbance. inhibition, % at 13.3 µM. 290,000 tested, 0.52% active. AID 1654, 2009. Dual specificity protein phosphatase 3 (Homo sapiens), P51452; in the data active means inhibition above about 50%
Target sequence (P51452 whole entry, looked up): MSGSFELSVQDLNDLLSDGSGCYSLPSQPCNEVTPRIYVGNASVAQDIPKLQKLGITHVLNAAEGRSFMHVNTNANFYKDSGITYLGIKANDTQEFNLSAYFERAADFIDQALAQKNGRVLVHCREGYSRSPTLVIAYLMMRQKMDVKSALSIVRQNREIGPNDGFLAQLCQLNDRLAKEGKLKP
Numbers without * were called inactive; nt = not tested or not shown.

SMILES | PrPC surface inh | 3CLpro inhibitor | Mtb hypoxia rep | MazEF act | PrP 5UTR inh | DUSP3 inh
O=C(NC(=S)Nc1cc([N+](=O)[O-])ccc1O)c1cccnc1 | -13 | 3 | 7 | 3 | 55* | 7
CS(=O)(=O)N(Cc1ccc(C(=O)NC2CCCC2)cc1)c1ccccc1 | 3 | -6 | 10 | 8 | -108 | -3
CC(=O)c1ccc(OCc2cc(C(=O)N(C)Cc3ncc(C)[nH]3)no2)cc1 | -1 | 4 | 14 | 6 | -18 | 23
CCOC(=O)c1ccc2c(c1)n(CC)c(/C=C/N(C)c1ccccc1)[n+]2CC | -2 | -3 | 5 | 12 | -25 | 8
S=c1[nH]nc(C2CCCCC2)n1N=C/C(Cl)=C\c1ccccc1 | nt | nt | -10 | nt | nt | nt
CCCCn1c(=O)[nH]c(=O)c2c1nc(CN1C(=O)c3ccccc3S1(=O)=O)n2CCC | 12 | 1 | 6 | -13 | -5 | 24
COc1cccc(-c2noc(CCC(=O)NCCc3ccccc3)n2)c1 | -6 | 3 | -1 | 2 | nt | 58*
CC1CCN(CC(O)CN2c3ccccc3Sc3ccccc32)CC1 (stereo unspecified) | nt | -3 | 4 | 16 | nt | 58*
O=c1c2c(-c3ccccc3)csc2nc2c3ccccc3c(NCCN3CCOCC3)nn12 | -10 | -4 | 41* | -21 | -30 | 22
COc1ccc(C=NN(C)c2cc(=O)n(C)c(=O)[nH]2)cc1OC | nt | nt | -8 | nt | nt | nt
Cc1ccc(S(=O)(=O)N2CCN(Cc3nc4sc(C)c(C)c4c(=O)[nH]3)CC2)cc1 | 7 | -3 | 12 | 88* | -3 | 4
COC(=O)C1=C(c2ccc(OC)c(OC)c2)CC2CCC1N2C(=O)NCCc1ccccc1 (stereo unspecified) | nt | nt | 7 | nt | nt | nt
COc1cc(-c2cc(C(=O)O)c3cc4c(cc3n2)OCCO4)cc(OC)c1OC | -12 | 1 | 0 | 1 | -15 | 40
COc1cccc(C=Nn2c(-c3cc(C)[nH]n3)n[nH]c2=S)c1OC | nt | nt | 3 | nt | nt | nt
CCCCNC(=S)N(C)N=Cc1sc(N2CCCCC2)nc1-c1cccs1 | nt | nt | -1 | nt | nt | nt
COc1ccc(Cl)cc1NC(=O)CN1CCCCCC1 | -4 | -3 | -3 | -12 | -4 | 12
CN(Cc1ccccc1F)c1ncnc2sccc12 | 4 | -2 | -5 | 2 | -10 | 34
CN(C)C(CNc1ccc(S(C)(=O)=O)cc1[N+](=O)[O-])Cc1ccccc1 (stereo unspecified) | -41 | -4 | 4 | -1 | -6 | 56*
CCCOc1ccc(C=NNc2ccccc2[N+](=O)[O-])c(OCCC)c1 | nt | nt | 7 | nt | nt | nt
N#CC(=NNc1ccc(Cl)cc1)C(=O)c1ccsc1 | nt | nt | 13 | nt | nt | nt
NNS(=O)(=O)c1ccc(Sc2ccccn2)c([N+](=O)[O-])c1 | -29 | 2 | 2 | 220* | -34 | 23
Clc1cccc(/C(Cc2nc3ccccc3[nH]2)=N\Nc2ccccc2)c1 | 7 | 1 | nt | 61* | -60 | 15
O=C(NCC1CCCO1)c1sc(=S)n2c1[nH]c(=O)c1ccc(C(=O)N3CCCCC3)cc12 (stereo unspecified) | 5 | 3 | 35* | -5 | -29 | 25
O=C(Nc1ccc(S(=O)(=O)Nc2nccs2)cc1)c1nn(-c2ccccc2)ccc1=O | -10 | -8 | 16 | 6 | -10 | 39
O=C(COc1ccc(Br)cc1)NN1C(=O)c2ccccc2C1=O | 8 | nt | 8 | 442* | nt | nt
SMILES | PrPC surface inh | 3CLpro inhibitor | Mtb hypoxia rep | MazEF act | PrP 5UTR inh | DUSP3 inh
O=C(NCc1ccccc1)c1cc(-c2ccncc2)nc2ccccc12 | -17 | -4 | 5 | -13 | 8 | 53*
CCCCC#Cc1cncc(C(=O)NN=Cc2cccc(OC)c2)c1 | nt | nt | 5 | nt | nt | nt
Cn1cc(C=NO)nc2c(=O)n(-c3ccccc3)c(=O)nc1-2 | nt | nt | 38* | nt | nt | nt
N#C/C(=C\c1ccccc1[N+](=O)[O-])C(=O)NC1CCCCC1 | -6 | 0 | -3 | 423* | -17 | -6
COc1ccc(CC(=O)Nc2ccc(N3CCCC3)c(C)c2)cc1 | 3 | -6 | 3 | 9 | -11 | 50*
Cc1cccn2c(=O)c3cc(C#N)c(=NC(=O)c4ccccc4)n(Cc4ccco4)c3nc12 | 4 | nt | -1 | -54 | -5 | nt
Cc1ccc(S(=O)(=O)N(C)N=C2C(=O)N(CC(=O)O)c3ccccc32)cc1 | nt | nt | -3 | nt | nt | nt
Cc1ccc(C(=O)COC(=O)c2cccc(NC(=O)c3ccc([N+](=O)[O-])cc3[N+](=O)[O-])c2)cc1 | -35 | 5 | 41* | 11 | 19 | 16
Cc1cc2cc(CNC(=O)NC3CCCCC3)ccc2n1C | 9 | -3 | 18 | 3 | -6 | 11
O=C(c1ccc(Cl)cc1)N1CCc2ccccc21 | 3 | -3 | 9 | 6 | -15 | 56*
CCCc1cc(=O)oc2c(C)c(OCC(=O)NC3CC(C)(C)NC(C)(C)C3)ccc12 | -4 | -5 | 11 | 6 | 8 | 50*
C=C1C(=O)O[C@H]2[C@H]1[C@H](OC(=O)CC(=O)O[C@@H]1C[C@@H](C)[C@@H]3C=CC(=O)[C@@]3(C)[C@H]3OC(=O)C(=C)[C@H]13)C[C@@H](C)[C@H]1C=CC(=O)[C@]12C | 16 | nt | nt | -2 | -3 | 4
O=C(Oc1ccc(C=NNC(=O)c2ccccc2F)cc1)c1ccccc1 | nt | nt | 7 | nt | nt | nt
O=C(c1cnc2c(c1)COc1ccc(Cl)cc1-2)c1ccccc1O | -2 | -1 | nt | 1 | -27 | 50*
Cc1cc(C=NO)c(C)n1-c1cccc(Cl)c1 | nt | nt | 8 | nt | nt | nt
CC[n+]1c(/C=C(\C)OC)sc2ccccc21 | -5 | -1 | 2 | 2 | -14 | 12
CCN1C(=O)C2C(c3ccc(-c4ccc(Cl)c(Cl)c4)cc3)N[C@@](C)(C(=O)OC)C2C1=O (stereo partly specified) | nt | nt | 3 | nt | nt | nt
Cc1ccc(-c2c(C)sc3nc[nH]c(=O)c23)cc1C | -6 | -8 | 9 | 4 | -19 | 53*
CCOC(=O)c1cnc(SCC(=O)N2CCc3ccccc32)nc1N | 7 | -4 | 10 | 68* | -13 | 3
NNC(=O)c1sccc1OCc1ccc(F)cc1 | 4 | 2 | 0 | 10 | -9 | 55*
Cn1c(-c2ccccc2)cc2c3no[n+]([O-])c3ccc21 | -4 | -1 | 47* | 0 | -52 | 21
O=C(Nc1cccc(S(=O)(=O)C(F)F)c1)c1ccc(S(=O)(=O)N2CCOCC2)cc1 | 11 | 2 | nt | -15 | -2 | 22
O=[N+]([O-])c1cccc(/C=N/N=C\c2ccccc2)c1 | 1 | -4 | nt | 4 | -30 | 60*
CCn1cc(C(=O)NNC(=O)c2ccc(Cl)cc2)c(=O)c2ccc(C)nc21 | nt | 0 | 6 | nt | -9 | 52*
Cc1cc(NN=Cc2ccc(F)cc2)nc(-n2nc(C)cc2C)n1 | nt | nt | 5 | nt | nt | nt
